Laboratory results as given in PubChem BioAssay (NCI).
The panel holds about 83,000 compounds, 20% with a hit somewhere; the sample as a whole holds those more often.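 Testing used 96-well plates and a 48-hour single-concentration exposure. Example: -40 means 40% of the starting cells died.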 Values without a mark were called inactive. Calls of active or inactive are those of the source. How the source made its calls: active means growth percent below 10; inactive means the rest.

Tests used:
Assay in all cases: NCI-60 one-dose screen, 48 h (100 = growth as untreated, 0 = no growth, -100 = all killed)
Details in all cases: 10 µM unless noted
T-47D breast = tested on: T-47D breast
BT-549 breast = tested on: BT-549 breast
MDA-MB-435 melanoma = tested on: MDA-MB-435 melanoma
SW-620 colon = tested on: SW-620 colon
MCF7 breast = tested on: MCF7 breast
HCT-116 colon = tested on: HCT-116 colon
HCC-2998 colon = tested on: HCC-2998 colon
KM12 colon = tested on: KM12 colon

| Compound | growth (T-47D breast) | growth (BT-549 breast) | growth (MDA-MB-435 melanoma) | growth (SW-620 colon) | growth (MCF7 breast) | growth (HCT-116 colon) | growth (HCC-2998 colon) | growth (KM12 colon) |
| --- | --- | --- | --- | --- | --- | --- | --- | --- |
| CCN1C(=O)/C(=C/C(=O)OC)S/C1=N\NC(=O)c1cc2ccc1/C=C\c1ccc(cc1)/C=C\2 | 94.2% | 92.3% | 99.3% | 8.79% (active) | 43.7% | 49.5% | 105% | 85% |
| CCCCCCCCCCCCCCCC[N+]1(C)CCN(SN2CC[N+](C)(CCCCCCCCCCCCCCCC)CC2)CC1 | 102% | 87.7% | 95.7% | 57.7% | 76.9% | 31.6% | 70% | 78.2% |
| C=C(C)[C@@H]1CC[C@]2(C(=O)N[C@@H](Cc3ccccc3)C(=O)OC)CC[C@]3(C)[C@H](CC[C@@H]4[C@@]5(C)CCC(=O)C(C)(C)[C@@H]5CC[C@]43C)[C@@H]12 | 64.8% | 105% | 90.6% | 95.4% | 84.6% | 68.4% | 98.2% | 75.2% |
| COc1cccc2c1c1nc3cc(C)c(C)cc3nc1n2CCN(C)C | 30.1% | 68.8% | 31.3% | 12.6% | 4.64% (active) | 14.4% | 44.6% | 29.2% |
| N#Cc1c(NC(=O)NCc2ccccc2)sc2c1CCCCC2 | 37.8% | 26.2% | -40.5% (active) | 21.5% | 19.1% | 8.9% (active) | 24.5% | 12.6% |
| COc1cc(F)c(/C=C/c2cc(/C=C/c3cc(OC)c(OC)cc3F)on2)cc1OC | 79% | 91.4% | 7.63% (active) | 80.4% | 70.6% | 60.3% | 91.9% | 54.6% |
| CC(Sc1nc2ccccc2c(=O)n1CCc1ccc(S(N)(=O)=O)cc1)C(=O)Nc1ccc(Cl)cc1 (stereo not drawn) | 67.6% | 102% | 98.7% | 98.1% | 84.6% | 79.9% | 103% | 97.5% |
| NC(=NCCCOc1ccc(F)cc1)Nc1ccc(Cl)cc1 | 18.6% | 52.8% | 46.8% | 56.9% | 7.28% (active) | 16.5% | 40.8% | 76.7% |
| COc1ccc(C(=O)c2cc(C)c(OC)c(C)c2)c(OC)c1N(C(=O)CCl)C(=O)CCl | 51.2% | 3.05% (active) | -46.8% (active) | 20.3% | 14% | -0.69% (active) | 13.5% | 6.61% (active) |
| CCOC(=O)C1=C(C)NC(SCc2cc(=O)oc3ccc(F)cc23)=N[C@@H]1c1cccc2ccccc12 | 82.4% | 102% | 99.1% | 101% | 84.3% | 76.9% | 105% | 97.7% |
| COc1cc2oc(-c3cccc(C(=O)Nc4ccc5c(c4)OCO5)c3)cc(=O)c2c(O)c1OC | 69.5% | 84% | 79.1% | 84.5% | 91.6% | 57% | 105% | 70.6% |
| CCCCN1C=CCN(CCCC)C1 | 6.14% (active) | 56.9% | 6.59% (active) | 73.4% | 32.5% | 34% | 46.2% | 22.9% |
| COc1cc2c(=O)n(CCN(C)C)c3c4cc5c(cc4ccc3c2cc1OC)OCO5 | -20.5% (active) | 1.42% (active) | -65.4% (active) | -17.9% (active) | 7.27% (active) | -7.98% (active) | -58.1% (active) | -25.2% (active) |
| Cc1nc2ccc(Cl)cn2c1-c1nnc(SCc2ccc([N+](=O)[O-])cc2)o1 | 79.8% | 12.9% | 61.2% | 76.1% | 55.2% | 58.4% | 83.5% | 72.9% |
| Oc1cccc(CCc2ccc(Oc3cc(CCc4cccc(O)c4)cc(O)c3O)cc2)c1 | 73% | 82% | 68.6% | 79% | 77.8% | 73.2% | 92% | 81.5% |
| CC1(C)c2[nH]c3ccccc3c2C[C@]2(C)[C@H]3C(=O)C=C4[C@@H]5C[C@@](C)(C(N)=O)CC[C@]5(C)CC[C@@]4(C)[C@]3(C)CC[C@@H]12 | 20.3% | 70.7% | 83.6% | 79.4% | 35.3% | 46.3% | 79.2% | 67.5% |

| Compound | growth (T-47D breast) | growth (BT-549 breast) | growth (MDA-MB-435 melanoma) | growth (SW-620 colon) | growth (MCF7 breast) | growth (HCT-116 colon) | growth (HCC-2998 colon) | growth (KM12 colon) |
| --- | --- | --- | --- | --- | --- | --- | --- | --- |
| CN1CCC(=C(c2ccccc2)c2ccccc2)C(c2ccccc2)C1 (stereo not drawn) | 93.7% | 97.1% | 102% | 92.9% | 86.7% | 71.3% | 88.7% | 97.3% |
| Cc1ccc(-c2csc(NC(=O)CSc3nc(-c4ccccc4)cc(=O)[nH]3)n2)cc1 | 78.1% | 114% | 106% | 96.2% | 82.9% | 98.5% | 106% | 94.8% |
| C#CCNC(=O)[C@H](Cc1ccccc1)NC(=O)[C@]12CC[C@@H](C(=C)C)[C@@H]1[C@H]1CC[C@@H]3[C@@]4(C)CCC(=O)C(C)(C)[C@@H]4CC[C@@]3(C)[C@]1(C)CC2 | 49.8% | 104% | 85% | 64.8% | 56% | 35.3% | 80.8% | 61.5% |
| O=S(=O)(NCCNc1nccc(-c2c(-c3cccc(O)c3)nc3occn23)n1)c1ccc(Cl)cc1 | 91.7% | 116% | 45.4% | 125% | 82% | 87.6% | 135% | 91.3% |
| Brc1ccc2[nH]cc(-c3cncn3CCc3ccccc3)c2c1 | 22.9% | 41.3% | 57.5% | 72.2% | 48.9% | 43% | 72.5% | 68% |
| C=C(C)[C@@H]1CC[C@]2(C(=O)N[C@H](CO)Cc3ccccc3)CC[C@]3(C)[C@H](CC[C@@H]4[C@@]5(C)CCCNC(C)(C)[C@@H]5CC[C@]43C)[C@@H]12 | -58% (active) | -88.1% (active) | -93.6% (active) | -82.3% (active) | -69.7% (active) | -94.8% (active) | -84.7% (active) | -80.7% (active) |
| Cc1cccc(C)c1N=c1oc2ccc(Cl)cc2nc1-c1ccccc1O | 37.8% | 107% | 99.3% | 91% | 67.9% | 76.6% | 93.8% | 98.9% |
| C=C(C)[C@@H]1CC[C@]2(C(=O)N3CCN(C)CC3)CC[C@]3(C)[C@H](CC[C@@H]4[C@@]5(C)C/C(=C/c6ccncc6)C(=O)C(C)(C)[C@@H]5CC[C@]43C)[C@@H]12 | 48.3% | 66.3% | 56.4% | 39.6% | 19% | 17.6% | 62.5% | 51.3% |
| N=C(N)c1ccc(OCCCCCCCCCCOc2ccc(C(=N)N)cc2)cc1 | -59.1% (active) | -84.5% (active) | -94.6% (active) | -91.3% (active) | -71.7% (active) | -99.7% (active) | -94.9% (active) | -87.9% (active) |
| O=C(/C=C/c1ccc(F)cc1)c1ccc(NC(=O)N2CCN(c3cc4c(cc3F)c(=O)c(C(=O)O)cn4C3CC3)CC2)cc1 | 93.6% | 75.7% | 95.3% | 92% | 96.9% | 57.1% | 103% | 100% |
| Cc1nc(N)nc(N[C@@H](C)c2nc3cccc(NCc4ccc(C(=O)NO)cc4)c3c(=O)n2-c2ccccc2)n1 | 22.3% | 99% | 64.7% | 49.5% | 74.9% | 56.3% | 98% | 92.9% |
| Cc1ccccc1NS(=O)(=O)c1cccc(C(=O)Nc2ccc(Br)cc2)c1 | 25.8% [25 µM] | 31.2% [25 µM] | 28.3% [25 µM] | 58.8% [25 µM] | 30% [25 µM] | 30.5% [25 µM] | 67.3% [25 µM] | 37.1% [25 µM] |
| N#Cc1cccc(-c2ccc3c(c2)NC(=O)/C3=C\c2ccc[nH]2)c1 | -28.7% (active) | 17.4% | 43.9% | 51.6% | 10.1% | 73% | 36% | 20.4% |
| CCCCCC(=O)Oc1ccc(/C(=C(\C)c2ccccc2)c2ccc(OCCN3CCCCC3)cc2)cc1 | 37.3% | 78.4% | 85.9% | 87.9% | 27.7% | 56.6% | 79.1% | 71.6% |
| O=[N+]([O-])c1cc(Br)c2cccc3c2c1CC3 | 101% | 114% | 113% | 107% | 89% | 106% | 103% | 109% |
